Screens deposited in PubChem by National Center for Advancing Translational Sciences (NCATS).
Rows were chosen to be rich in hits. Some 2.5% of all compounds tested hit in one or more screens of this group.
Pol eta inh-1 = inhibitors of human DNA polymerase eta | recombinant Pol eta, fluorescent DNA replication assay | Potency, µM (series often up to 114 µM), for the others: at the highest dose activity change, negative = inhibition, hits mostly inhibitors | 1.2% of 390,000 active | Q9Y253 | AID 588591; further: on the % scale 0 is the no-effect control and ±100 the full control effect
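Pol eta (10 nM) was preincubated with compounds for 15 min at room temperature, after which fluorescent replication substrate (50 nM final) was added to start the reaction. Fluorescence was read kinetically at 0 and 10 min.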
WRN inhibitor = blocks human WRN helicase; Q14191; WRN helicase unwinding, fluorescent forked duplex, kinetic; Potency, µM (series often up to 114 µM), inactives show top-dose activity change, negative = inhibition, hits mostly inhibitors; 0.46% of 360,000 active; AID 651768; further: on the % scale 0 is the no-effect control and ±100 the full control effect; nearly all actives have a fitted effect of over 55% in size
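WRN at 20 nM final was preincubated with compound for 15 min at room temperature; reaction started with 100 nM forked duplex oligonucleotide carrying fluorophore and quencher plus 2 mM ATP (final). Unwinding followed kinetically by red fluorescence (ex 525/em 598 nm).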
POLI inh = DNA polymerase iota (human) inhibition; Q9UNA4; Pol iota fluorescent replication assay, 10 min; Potency, µM (doses to about 115 µM), for inactives: at the highest dose activity, negative = inhibition, most hits filed as inhibitors; 1% of 390,000 active; AID 588590
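Pol iota at 10 nM preincubated 15 min with compounds at room temperature; reaction started with fluorescent substrate, 50 nM final. Fluorescence read kinetically at 0 and 10 min; buffer-only wells as negative control.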
POLB inh = inhibitors of human DNA polymerase beta | Pol beta primer extension/strand displacement, fluorescence kinetic | Potency, µM (series often up to 114 µM), for the others: at the highest dose activity change, negative = inhibition, usual class: inhibitors | 1.3% of 340,000 active | AID 485314; further: on the % scale 0 is the no-effect control and ±100 the full control effect
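Homogeneous kinetic assay of primer extension and strand displacement by 10 nM Pol beta, preincubated 15 min at room temperature with compound before 50 nM substrate (final) was added. Read at 0 and 10 min; four-parameter Hill fit.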
Pol kappa inh-1 = blocks human DNA polymerase kappa activity | purified Pol kappa, fluorescent DNA synthesis assay, 10 min | Q9UBT6 | AID 588579 | Potency, µM (highest dose often 107 µM), without a hit: top-dose activity, negative = inhibition, most hits filed as inhibitors | 0.53% of 400,000 active; further: on the % scale 0 is the no-effect control and ±100 the full control effect
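Activity was followed as the change in fluorescence between reads at 0 and 10 min after starting the reaction with 50 nM substrate. Beforehand, 10 nM polymerase had been preincubated with compound for 15 min at room temperature.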
L3MBTL1 block = blocks human L3MBTL1 | Q9Y468 | AlphaScreen L3MBTL1–H3K9me1 peptide binding | Potency, µM (titrated, usually from 57.1 µM), for the others: at the highest dose activity, negative = inhibition, hits mostly inhibitors | 0.66% of 230,000 active | AID 485360; further: on the % scale 0 is the no-effect control and ±100 the full control effect; nearly all actives have a fitted effect of over 60% in size
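L3MBTL1 (50 nM) pre-complexed 30 min with biotinylated H3(1-15)K9me1 peptide (75 nM), then compounds added for 30 min at room temperature; AlphaScreen streptavidin donor/nickel chelate acceptor beads (10 ug/mL final) read after 30 min dark incubation.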
HEK293 tox = HEK-293 cytotoxicity, GALK inhibitor secondary; AID 2547; HEK-293 viability, ATP luminescence (CellTiter-Glo), 24/48 h; shares compounds with Pol eta inh-1; Potency, µM (doses to about 46.1 µM), for inactives: at the top dose activity change, negative = cytotoxicity, actives largely listed as inhibitors; 10% of 170 active; further: on the % scale 0 is the no-effect control and ±100 the full control effect
Pol kappa inh-2 = confirmation of human DNA polymerase kappa inhibitors. shares compounds with Pol eta inh-1. purified Pol-kappa, fluorescent strand-displacement substrate. Potency, µM, actives largely listed as inhibitors. 76% of 920 active. AID 720501
Pol eta inh-2 = confirmation of human DNA polymerase eta inhibitors. 64% of 2,600 active. shares compounds with Pol eta inh-1. Pol eta primer extension, TAMRA/BHQ fluorescence, 10 min. AID 720502. Potency, µM, actives largely listed as inhibitors
Active calls of the source: *; ? = inconclusive; · = no result given; [ ] = another dose, or the depositor's remark. The call rests on the fitted dose curve; in most records, active means well fitted curve in the direction sought with a large enough effect; inconclusive means small, poorly fitted or top-dose-only effect, or another doubt; inactive means no such curve, though single readings can be large; an effect the other way counts as inactive or inconclusive. Potency means the concentration at half of the fitted maximal effect.

SMILES | Pol eta inh-1 | WRN inhibitor | POLI inh | POLB inh | Pol kappa inh-1 | L3MBTL1 block | Pol eta inh-2 | others
COc1cc(C=NNC(=O)c2ccccc2NS(=O)(=O)c2cccs2)cc(OC)c1O | ? | -28% | ? | · | -11% | -6% | ·
O=C(c1ccco1)N1CCN(C2CN(Cc3cn(Cc4ccccc4C(F)(F)F)nn3)S(=O)(=O)C2)CC1 (stereo not given) | · | -12% | · | · | · | · | ·
Cc1oc(C(=O)O)cc1COc1ccc2c3c(c(=O)oc2c1)CCC3 | 18µM* | -17%[57.1 µM] | -19% | 35µM* | ? | · | ?
CCC(C)c1ccccc1NC(=O)COC(=O)c1ccc(C)c(NC(=O)c2ccco2)c1 (stereo not given) | -13% | 1% | 18% | -9% | 0% | · | ·
O=C(Cc1ccc(Br)cc1)Nc1ncc([N+](=O)[O-])s1 | ? | -6%[11.6 µM] | ? | ? | -5% | · | ? | Pol kappa inh-2=?
Cc1cc(Cl)c(OCCOCCN2CCCC(C)C2)c(Br)c1 (stereo not given) | -22% | 4% | 174% | -1% | 4% | -1% | ·
O=C(Nc1ccc2nc3n(c(=O)c2c1)CCCCC3)c1c(F)ccc([N+](=O)[O-])c1F | 16µM* | -27%[11.6 µM] | ? | 15% | 8% | · | 48*
CC(/C=C/c1ccc(Cl)o1)=C\C(=O)O | 22µM* | -29%[57.1 µM] | ? | 32µM* | -26% | ? | 48*
O=C(NCCn1ccc2ccccc21)c1ccc(Cl)cc1 | -2% | · | 1% | 17% | -11% | · | ·
O=C(c1ccco1)N(CCC(c1ccccc1)c1ccco1)Cc1ccccc1 (stereo not given) | 22µM* | ? | 28µM* | 25µM* | 79µM* | ? | ? | Pol kappa inh-2=67*
COc1ccc(OC)c(/C=N/NC(=O)c2cc3c(OC)cccc3[nH]2)c1 | -19% | -28% | 19% | -10% | -16% | · | ·
CCOC(=O)CSc1nnc(-c2nnc(SCC(=O)OCC)n2CC)n1CC | 3% | -1% | 18% | -15% | -8% | 1% | ·
CCOc1cc(CNc2ccc(O)cc2)ccc1OCc1ccc(Cl)cc1 | -23% | · | 7.9µM* | ? | ? | · | ?
Cc1nc2oc3c(NCC4CCCO4)ncnc3c2c2c1COC(C)(C)C2 (stereo not given) | 3% | 7% | 30% | -25% | -3% | -5% | ·
Cc1csc(NC(=O)CSc2sc3c(O)cc(=O)[nH]c3c2C#N)n1 | 18µM* | 40µM* | 7.9µM* | 45µM* | 28µM* | · | ? | Pol kappa inh-2=?
COc1cc(C=C(c2nc3ccccc3s2)c2nc3ccccc3s2)cc(OC)c1O | -15% | -29% | 1% | -28% | -8% | -27% | ·
COc1ccc(C)cc1-n1nnnc1SC/C(O)=C(\C#N)c1nc2ccccc2[nH]1 | ? | -14% | ? | ? | ? | -3%[11.4 µM] | ·
O=c1nc(Nc2cccc(Cl)c2)oc2cc(Cl)oc(=O)c12 | 3% | -1% | -8% | ? | 8% | -9% | ·
C=C1CC[C@@H]2[C@](C)(CCC[C@@]2(C)/C=C/[C@@H](O)C(C)(C)O)[C@H]1CC(=O)NCCS(=O)(=O)O | 18µM* | -11% | -10% | · | ? | · | ?
COc1ccc(NC(=O)N/C=C/c2ccco2)cc1 | 45µM* | -7%[11.6 µM] | ? | 25µM* | ? | ? | ?
